Screening data as filed in PubChem.
In the library only some 2.1% were active in any assay of this set; here they are far more common.
Env fusion inh: HIV envelope-mediated fusion inhibition | inhibition, % at 12.3 µM | hit rate 1.1% among 360,000 | HeLa-JRFL Env/CEM21 cell fusion, luciferase;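 active means mean replicate inhibition score of at least 50 and every replicate individually at or above 50; inconclusive means only one of the two criteria met; inactive means mean below 50 and not all replicates reaching 50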;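 further: 0% = plate neutral controls and 100% = maraviroc near 300 nM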
NR2F2 inh: blocks human COUP-TFII nuclear receptor | inhibition, % at 8.6 µM | AID 686940 | hit rate 0.7% among 370,000 | HEK293T NGFI-A luciferase reporter, luminescence | P24468;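 active means inhibition above a per-plate cutoff, mean inhibition of test wells between control levels plus 3 SD, cut at about 38% in these data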;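 further: cells cotransfected with COUP-TFII expression vector driving the NGFI-A reporter; 0% = median of COUP-TF2 test wells and 100% = reporter-only cells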
Gli-Sufu antag: Gli-Sufu pathway antagonism. Sufu-KO-LIGHT fibroblasts, Gli luciferase reporter luminescence. inhibition, % at 5 µM. hit rate 0.74% among 340,000. AID 588413;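 active means inhibition above about 55%, limit read from the data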;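 further: 0% = DMSO-treated cells and 100% = wells with medium but no cells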
GalR3 antagonist: human GalR3 antagonism | O60755 | HEK293 GalR3-CNG cAMP membrane potential fluorescence; galR3 body fused to GalR1 C-terminus | inhibition, % at 3 µM | hit rate 0.44% among 360,000;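 active means inhibition above the screen-wide average plus 3 SD, cut at about 13% in these data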;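 further: forskolin and galanin both at EC90 stimulate the cells; cAMP rise reported by CNG channel membrane potential dye signal; 0% = forskolin plus galanin with DMSO and 100% = forskolin alone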
Target sequence (O60755 1-299 limits assumed): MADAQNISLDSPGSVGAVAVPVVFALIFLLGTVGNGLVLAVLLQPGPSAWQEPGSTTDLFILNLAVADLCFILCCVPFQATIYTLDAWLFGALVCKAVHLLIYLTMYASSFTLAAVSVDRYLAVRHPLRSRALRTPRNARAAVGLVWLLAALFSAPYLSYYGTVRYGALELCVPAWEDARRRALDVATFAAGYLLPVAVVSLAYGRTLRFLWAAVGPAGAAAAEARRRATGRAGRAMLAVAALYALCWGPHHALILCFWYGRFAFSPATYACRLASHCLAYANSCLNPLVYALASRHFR
aDG glyco act: increases alpha dystroglycan glycosylation; Pro5-aDG cells, alpha-DG glycosylation AlphaScreen (IIH6); 0% Pro5, 100% B10-LARGE cell signal; AID 624168; hit rate 0.22% among 360,000; activation, % at 10 µM;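 active means activation of at least 8% versus controls, or a plate z-score of at least 8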;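 further: Pro5 are CHO cells carrying HIG-tagged alpha-DG that lacks glycosylation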
GalR3 antag conf: GalR3 (human) antagonism, confirmation. shares compounds with GalR3 antagonist. HEK293 GalR3 CNG cAMP biosensor, membrane potential fluorescence; galR3 fused to GalR1 carboxy tail; challenged with forskolin and galanin at EC90. inhibition, % at 3 µM. hit rate 59% among 1,600;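 active means inhibition above the primary screen's cutoff, the mean inhibition of all screened compounds plus 3 SD, cut at about 13% in these data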;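 further: 0% = forskolin plus galanin and 100% = forskolin alone with DMSO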
HEK-CNG parental: acts as nonspecific agonist in parental HEK-CNG cells; shares compounds with GalR3 antagonist; hit rate 10% among 1,600; HEK293-CNG parental cells, cAMP membrane potential fluorescence; normalised: DMSO wells 0%, forskolin wells 100%; AID 652268; activation, % at 3 µM; in the data active means activation above about 1.3%
VP16 Luc counter: inhibits VP16 reporter, flagging COUP-TFII antagonist hits; shares compounds with NR2F2 inh; HEK293 Gal4-VP16 luciferase reporter, luminescence; inhibition, % at 8.5 µM; hit rate 25% among 2,500; AID 687007; in the data active means inhibition above about 13%
COUP-TFII conf: COUP-TFII (NR2F2) inhibition, confirmation assay. shares compounds with NR2F2 inh. HEK293 NGFI-A luciferase reporter, luminescence. inhibition, % at 8.5 µM. hit rate 45% among 2,500;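 active means mean inhibition over three repeats above a set limit taken from the earlier primary screen, cut at about 38% in these data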;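 further: 100% = cells given the luciferase reporter alone without the COUP-TF2 vector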
* = called active by the depositor; ? = inconclusive; . = no result given; ! = a repeat was not active; [ ] = remark or other dose.

SMILES	Env fusion inh	NR2F2 inh	Gli-Sufu antag	GalR3 antagonist	aDG glyco act	VP16 Luc counter	COUP-TFII conf	others
Cc1ccccc1C(=O)N1Cc2cnnn2-c2ccccc2C1C#N (stereo not given)	-6	15	2	-3	0	.	.
Cc1cc(C)c(S(=O)(=O)N2Cc3ccccc3-n3nncc3C2)c(C)c1	?	40*	.	-4	0	0	18
COC(=O)[C@H]1[C@H](CO)[C@H]2Cn3c(cccc3=O)[C@@H]1N2Cc1nccs1	-1[16.7 µM]	.	.	.	.	.	.
COC(=O)C1=C(c2ccc(-c3ccccc3)c(F)c2)C[C@@H]2CC[C@H]1N2C(=O)NC1CCCCC1	-15	-15	35	-6	1	.	.
CC(=O)NC(Cc1ccc(N(CCCl)CCCl)cc1)C(=O)NC(CC(C)C)C(=O)O (stereo not given)	4	-12	1	-3	0	.	.
CCOC(=O)C(O)(c1ccc(NC(=S)NC(=O)c2ccc(Cl)cc2Cl)c(C)c1)C(F)(F)F (stereo not given)	36	38*	20	45*	4	-4	19	GalR3 antag conf=50*;HEK-CNG parental=-1
CSc1ncc(Br)c(N2CC2)n1	-10	0	-1	2	0	.	.
CC[n+]1c(/C=C/C=C/c2ccc(N(C)C)cc2)sc2ccccc21	26	79*	87*	19*	2	23*	82*	GalR3 antag conf=74*;HEK-CNG parental=3.5*
Cc1ccc2nc(-c3ccc(CN4CCC(n5nnc6ccccc65)CC4)cc3)c(-c3ccccc3)nc2c1	15	45*	.	-3	.	-3	10
N#CC1c2ccccc2-n2nncc2CN1C(=O)c1cccnc1 (stereo not given)	.	-11	.	.	.	.	.
COc1ccc(-n2nnnc2C(CCc2ccccc2)N2CCC(n3c(=O)[nH]c4ccccc43)CC2)cc1 (stereo not given)	14	39*	.	-5	-1	1	22
CCOc1cccc(CNCCc2c(C)[nH]c3ccc(OC(F)(F)F)cc23)c1O	62*	51*	45	72*	0	-3	41*	GalR3 antag conf=96*;HEK-CNG parental=0
CC(=O)NCCc1c[nH]c2ccccc12	.	-2	-6	-3	0	.	.
CC(=O)N1CC(=O)Nc2ccc(C)cc2C1c1ccccc1 (stereo not given)	-5	-28	2	-9	0	.	.
NC(=S)c1cn(C2OC(CO)C(O)C2O)c2ncnc(N)c12 (stereo not given)	90*	68*	-49	51*	0	53*	68*	GalR3 antag conf=83*;HEK-CNG parental=0
CC(=O)OC1C(=O)OCC23CCC4(C)OC4C2OC2CC(OC(=O)C=CC=CC(=O)OCCC1C)C3(C)C21CO1 (stereo not given)	77*	89*	89*	-1	0	10	86*
Cc1ccccc1CN1Cc2cnnn2-c2ccccc2C1C#N (stereo not given)	-66	39*	-2	-9	0	5	2
C[C@H](CO)N1C[C@H](C)[C@H](CN(C)C(=O)Oc2ccc3ccccc3c2)OCc2cn(nn2)CCCC1=O	-5[16.7 µM]	.	.	.	.	.	.
CC(=O)OC[C@]12CCC(C)=C[C@H]1O[C@@H]1[C@H](O)[C@@H](OC(C)=O)[C@@]2(C)[C@]12CO2	.	91*	92*	0	-1	18*	90*
CCOC(=O)[C@]12Cc3cc(C)ccc3[C@H]1N(C1CCCCC1)C(=O)c1cc(OC)ccc12	23	52*	.	38*	0	25*	36	GalR3 antag conf=47*;HEK-CNG parental=3.3*
O=C(O)c1cc[c]([Hg][Cl])cc1	.	.	-2	.	0	.	.
O=[N+]([O-])c1ccccc1-c1cc(-c2ccccc2)cc(-c2ccccc2)[n+]1Cc1ccccc1Cl	61*	56*	38	-12	.	14*	44*
CS(=O)(=O)N1Cc2cc(Br)ccc2-n2nncc2C1	19	-3	.	-4	.	.	.
